HTR5A inv ag: HTR5A inverse agonism, opioid heterodimer counter-screen; AID 504634; 0.083% of 340,000 active; P47898; HTR5A cell line, luminescence; inhibition, % at 9.3 µM; in the data active = inhibition mostly above about 23%, no sharp cut-off; inactive = mostly below about 18%;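 note: 0% = cells with DMSO and 100% = no-cell wells with DMSO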
Target sequence (P47898 whole entry, looked up): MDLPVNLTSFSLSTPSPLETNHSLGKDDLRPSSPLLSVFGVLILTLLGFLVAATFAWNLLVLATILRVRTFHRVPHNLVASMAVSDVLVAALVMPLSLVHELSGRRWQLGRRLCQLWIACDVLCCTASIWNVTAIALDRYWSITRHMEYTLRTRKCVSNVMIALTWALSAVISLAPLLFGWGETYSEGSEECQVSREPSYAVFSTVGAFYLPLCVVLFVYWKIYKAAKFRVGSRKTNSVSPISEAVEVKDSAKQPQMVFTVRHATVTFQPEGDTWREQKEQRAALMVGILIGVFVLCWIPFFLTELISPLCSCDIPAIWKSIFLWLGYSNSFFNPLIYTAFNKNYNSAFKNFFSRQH
OPRM1-OPRD1 inv: mu-delta opioid heterodimer inverse agonism | P35372+P41143 | cell-based MOR-DOR heterodimer luminescence | inhibition, % at 9.3 µM | 0.21% of 340,000 active | AID 504357; in the data active = inhibition above about 22%, passing the limit was not always enough;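 note: 0% = cells with DMSO and 100% = wells without cells with DMSO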
HTR2A ag: activates the mouse 5-HT2A serotonin receptor | CHO-K1 mHTR2A beta-arrestin complementation, luminescence; percent of 30 µM serotonin response | P35363 | AID 624169 | activation, % at 7.6 µM | 0.66% of 360,000 active;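 active = activation above a run cutoff, the mean activation of all tested compounds plus 3 SD, cut at about 14% in these data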;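 note: 0% = plate median of compound wells and 100% = 30 µM serotonin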
MOR-DOR ag: OPRM1-OPRD1 heterodimerization agonism; P35372+P41143; cells, luminescence; activation, % at 9.3 µM; 0.3% of 340,000 active; AID 504326; in the data active = activation above about 18%;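 note: 0% = vehicle-treated cells and 100% = reference agonist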
HTR5A ag ctr: counter-screen for OPRM1-OPRD1 agonists: human HTR5A agonism | P47898 | HTR5A agonist assay, luminescence, cell-based | activation, % at 9.3 µM | 0.61% of 340,000 active | AID 504692; in the data active = activation mostly above about 9.5%, no sharp cut-off; inactive = mostly below about 7.6%;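 note: 0% = cells with vehicle only and 100% = reference agonist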
* hit, by the source's call; · = no result given. An excerpt weighted towards active compounds, which were near 1.6% of everything screened.

SMILES	HTR5A inv ag	OPRM1-OPRD1 inv	HTR2A ag	MOR-DOR ag	HTR5A ag ctr
c1ccc(CCCN2CCN(c3ccccn3)CC2)cc1	12	-3	-1	1	-1
CCCOc1ccc(-c2c(C(=O)N/N=C/c3ccc(C)o3)nnn2-c2nonc2N)cc1	-37	-101	-6	19*	9.8*
O=C1c2[nH]nc(-c3ccccc3O)c2C(c2cccc(Cl)c2)N1Cc1ccco1 (stereo not drawn)	-37	-65	15*	14	14*
CCOc1cc(C(=O)N/N=C/c2ccsc2)cc(OCC)c1OCC	1	12	0	-2	14*
O=C(C1=C[C@@H](c2csc3ccccc23)C[C@@H](OCCCCO)O1)N1CCN(Cc2ccc3c(c2)OCO3)CC1	-10	-8	35*	2	1
COc1cccc(CNC(=O)CCC(=O)N2Cc3cccc(OC)c3Oc3ncccc32)c1OC	-1	18	6	-3	0
Cc1ccc(CNC(=S)Nc2ccc(NS(=O)(=O)c3ccc(C)cc3)cc2)cc1	11	-21	-4	4	11*
N#C/C(=C\c1ccc(O)c(O)c1)C(=O)c1ccc(O)c(O)c1	-34	4	-6	-1	10
NS(=O)(=O)c1ccc2c(c1)C(=NO)c1cc(S(N)(=O)=O)ccc1-2	-5	9	-4	-2	1
CCCOC(=O)c1ccc(NC(=O)/C=C/c2cccs2)cc1	13	-26	-6	5	11*
CCOC(=O)Cn1nc(C)n(-c2ccc(Br)cc2)c1=O	0	6	3	-1	0
O=C(CSc1nnc2c(n1)[nH]c1ccccc12)NCc1ccccc1F	-11	-16	15*	2	4
COc1cc(/C=N/NC(=O)c2cc3c(ccc4ccccc43)o2)cc(OC)c1O	-43	-48	-3	9	11*
COc1ccc2ccccc2c1/C=N/NC(=O)c1sc(N)c(C#N)c1C	-39	-129	4	24*	8
Cc1c(OCC(=O)NCc2ccncc2)ccc2c3c(c(=O)oc12)CCC3	-46	20	3	-4	12*
COc1ccccc1CCc1nnc(CCC(=O)NC(C)Cc2ccsc2)o1 (stereo not drawn)	-28	-11	8	2	9.9*
CCOC(=O)c1cnn(-c2ccc([N+](=O)[O-])cc2)c1N	3	14	4	-3	2
COC(=O)CCC(=O)OC1(C)C(=O)C2=CN(C3CC3)C(c3ccc(OC)cc3)=CC2=C(Br)C1=O (stereo not drawn)	-53	-53	6	9	9.4*
CCCOC(=O)c1cc(NC(=O)/C=C/c2ccccc2)ccc1O	·	·	-3	·	·
CCn1nc(C(=O)NNC(=O)CCOc2cc(C)ccc2C)c2ccccc2c1=O	16	13	4	-2	-4
Cc1ccc(SCC(=O)OCC(=O)N2CCN(C(=O)c3ccco3)CC2)c(C)c1	-22	15	1	-3	0
COc1cccc(CN2CCN(Cc3cc(OC)c(OC)c(OC)c3)CC2)c1OC	7	4	0	-1	-2
CC1(C)CC(N=c2cc(-c3ccccc3)oc3ccc(Cl)cc23)CC(C)(C)N1	-41	-58	-8	11	14*
CCOC(=O)N1CCN(S(=O)(=O)c2ccc(C(=O)NNc3nc4cc(C)cc(C)c4s3)cc2)CC1	-45	-11	23*	2	3
CCN(CC)C(=O)CN1C(=O)c2cccc3cccc1c23	-5	14	-5	-3	1
SMILES	HTR5A inv ag	OPRM1-OPRD1 inv	HTR2A ag	MOR-DOR ag	HTR5A ag ctr
COc1ccccc1-n1c(SCC(N)=O)nc2sc3c(c2c1=O)CCC3	-9	15	-1	-3	3
CC(=O)Nc1ccc(C(=O)NCC(c2ccco2)N(C)C)cc1 (stereo not drawn)	-3	-3	5	1	1
CCCN1C(=O)c2ccccc2NC1c1ccc(O)c(OCC)c1 (stereo not drawn)	-2	11	-6	-2	0
c1ccc(Nc2nc(N3CCCC3)nc(N3CCCC3)n2)cc1	20	-8	-5	2	13*
Cc1cc(C)c(O)c(CN(C)Cc2cc(Cl)cc(Cl)c2O)c1	-53	-20	-1	4	13*
C/C(=N\NC(N)=O)C1CC(Cc2ccccc2)C(=O)O1 (stereo not drawn)	-1	1	2	0	0
CCC/C=C/c1ccc(CN2C(CC(C)C)C(=O)N(Cc3cn(CCOCOC)nn3)CCS2(=O)=O)cc1 (stereo not drawn)	·	·	-1	·	·
COc1ccc(C(=O)N/C(=C/c2cccnc2)C(=O)N2CCCCCC2)cc1OC	-33	7	-1	-1	8.8*
Cc1cc(S(=O)(=O)Nc2ccc(C(=O)N3CCN(c4ccccc4O)CC3)cc2)ccc1F	-15	-3	-1	0	14*
COC(=O)c1c(NC(=O)c2ccccc2OC)sc(C(=O)N2CCOCC2)c1C	-18	17	-2	-3	1
O=C(Nc1cccc(-c2cnc3ccccc3n2)c1)c1cccc(NC(=O)c2ccco2)c1	-53	-265	6	51*	14*
Cc1ccc2oc(C(=O)Nc3nonc3C)c(C)c2c1	-1	-21	9	4	11*
CCC(=O)N1N=C(c2cccc(NS(C)(=O)=O)c2)CC1c1cccs1 (stereo not drawn)	-38	16	2	-3	14*
CC(c1nccs1)N(C)c1nc2nonc2nc1N(C)C (stereo not drawn)	-3	17	1	-3	1
CCCn1c(SCC(=O)Nc2cccc(S(=O)(=O)N(C)C)c2)nc2ccccc2c1=O	0	10	-2	-2	0
COc1ccc(CN(C)C[C@@H]2OCCCC[C@H](C)Oc3ccc(NC(=O)Nc4ccc(F)cc4)cc3C(=O)N([C@H](C)CO)C[C@H]2C)cc1	·	·	-6	·	·
CCCC(=O)Nc1nnc(-c2ccc(Cl)s2)o1	-25	12	27*	-2	9
Cc1ccc(-c2nc(S(=O)(=O)c3ccc(F)cc3)c(SCC(=O)NCC3CCCO3)o2)cc1 (stereo not drawn)	5	7	-1	-1	-2
COc1ccc(NC(=O)c2ccc(F)cc2)cc1S(=O)(=O)Nc1cc(C)ccc1Br	-9	-33	-1	5	12*
Cc1ccc(C(=O)C(C)Oc2cccc(NC(=O)c3ccco3)c2)cc1 (stereo not drawn)	7	5	-1	-1	3
COc1cccc(CNC(=O)C2CCN(S(=O)(=O)c3ccccc3)CC2)c1	-29	6	-5	-1	-3
Cc1c(CNC(=O)C2CCC(=O)N(CCc3ccccc3)C2)cnn1C (stereo not drawn)	-16	8	2	-1	3
COc1ccc(NC(=O)c2[nH]c(C)c(C(C)=O)c2C)cc1S(=O)(=O)Nc1ccc(Br)cc1	-2	9	-10	-2	13*
CC(C)(C)n1cnc2cc(NC(=O)c3ccccc3)ccc21	-18	8	-3	-2	6

Bioassay records (PubChem)
